Assay results taken from the supplement of paper PMC12282887.
± gives the standard deviation of the averaged measurements.

What was measured:
Experiment in all cases: promoter activity interaction Z-score (Lux/OD deviation from empty-vector control); higher = stronger promoter induction by the compound
[1] = test system: E. coli BW25113 acrABp lux reporter
Procedure, shortened: (§1)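 Wild-type E. coli BW25113 and three single-gene deletion strains, each carrying a low-copy luxCDABE promoter reporter, were grown at 37°C in 40 µl LB Lennox per well of a 384-well plate. Every compound was applied at four 1:2 dilutions in biological duplicates, and OD600 and luminescence were read every 30 min for 12 h. Integration covered 0–8 h for wild type and 1–9 h for deletion strains, and wells under 10% of the median growth value were removed. Scores are Z-transformed residuals of growth-normalised luminescence fitted against a control.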

[2] = test system: E. coli BW25113 marRABp lux reporter
Procedure, shortened: as §1

[3] = test system: E. coli BW25113 micFp lux reporter
Procedure, shortened: as §1

[4] = test system: E. coli BW25113 ompFp lux reporter
Procedure, shortened: as §1

[5] = test system: E. coli BW25113 robp lux reporter
Procedure, shortened: as §1

[6] = test system: E. coli BW25113 soxSp lux reporter
Procedure, shortened: as §1

[7] = test system: E. coli BW25113 tolCp lux reporter
Procedure, shortened: as §1

[8] = 21 µg/ml, genetic background: wild type
[9] = 21 µg/ml, genetic background: ΔmarA
[10] = 21 µg/ml, genetic background: Δrob
[11] = 21 µg/ml, genetic background: ΔsoxS
[12] = 42 µg/ml, genetic background: wild type
[13] = 42 µg/ml, genetic background: ΔmarA
[14] = 42 µg/ml, genetic background: Δrob
[15] = 42 µg/ml, genetic background: ΔsoxS
[16] = 84.1 µg/ml, genetic background: wild type
[17] = 84.1 µg/ml, genetic background: ΔmarA
[18] = 84.1 µg/ml, genetic background: Δrob
[19] = 84.1 µg/ml, genetic background: ΔsoxS
[20] = 168.2 µg/ml, genetic background: wild type
[21] = 168.2 µg/ml, genetic background: ΔmarA
[22] = 168.2 µg/ml, genetic background: Δrob
[23] = 168.2 µg/ml, genetic background: ΔsoxS

COc1ccc2cc3[n+](cc2c1OC)CCc1cc2c(cc1-3)OCO2 [Berberine]
promoter activity interaction Z-score [1, 8]: 0.0236 ± 0.072
promoter activity interaction Z-score [1, 9]: -0.475 ± 0.1
promoter activity interaction Z-score [1, 10]: -0.306 ± 0.009
promoter activity interaction Z-score [1, 11]: 0.123 ± 0.39
promoter activity interaction Z-score [1, 12]: -0.0191 ± 0.052
promoter activity interaction Z-score [1, 13]: -0.27 ± 0.38
promoter activity interaction Z-score [1, 14]: -0.196 ± 0.1
promoter activity interaction Z-score [1, 15]: 0.128 ± 0.55
promoter activity interaction Z-score [1, 16]: -0.175 ± 0.13
promoter activity interaction Z-score [1, 17]: -0.268 ± 0.47
promoter activity interaction Z-score [1, 18]: -0.263 ± 0.31
promoter activity interaction Z-score [1, 19]: 0.253 ± 1.1
promoter activity interaction Z-score [1, 20]: -0.0717 ± 0.13
promoter activity interaction Z-score [1, 21]: -1.16 ± 0.13
promoter activity interaction Z-score [1, 22]: -0.157 ± 0.19
promoter activity interaction Z-score [1, 23]: 0.745 ± 1.3
promoter activity interaction Z-score [2, 8]: -0.142 ± 0.16
promoter activity interaction Z-score [2, 9]: -0.0869 ± 0.24
promoter activity interaction Z-score [2, 10]: -0.003 ± 0.15
promoter activity interaction Z-score [2, 11]: 0.0721 ± 0.0037
promoter activity interaction Z-score [2, 12]: -0.183 ± 0.049
promoter activity interaction Z-score [2, 13]: -0.0953 ± 0.12
promoter activity interaction Z-score [2, 14]: -0.278 ± 0.1
promoter activity interaction Z-score [2, 15]: -0.0367 ± 0.026
promoter activity interaction Z-score [2, 16]: -0.286 ± 0.35
promoter activity interaction Z-score [2, 17]: 0.056 ± 0.18
promoter activity interaction Z-score [2, 18]: -0.324 ± 0.01
promoter activity interaction Z-score [2, 19]: -0.135 ± 0.015
promoter activity interaction Z-score [2, 20]: -0.373 ± 0.17
promoter activity interaction Z-score [2, 21]: -0.165 ± 0.027
promoter activity interaction Z-score [2, 22]: -0.287 ± 0.045
promoter activity interaction Z-score [2, 23]: -0.015 ± 0.094
promoter activity interaction Z-score [3, 8]: -0.242 ± 0.064
promoter activity interaction Z-score [3, 9]: 0.146 ± 0.14
promoter activity interaction Z-score [3, 10]: -0.0671 ± 0.15
promoter activity interaction Z-score [3, 11]: -0.125 ± 0.15
promoter activity interaction Z-score [3, 12]: 0.0805 ± 0.15
promoter activity interaction Z-score [3, 13]: 0.226 ± 0.014
promoter activity interaction Z-score [3, 14]: 0.0807 ± 0.046
promoter activity interaction Z-score [3, 15]: 0.68 ± 0.077
promoter activity interaction Z-score [3, 16]: 0.36 ± 0.12
promoter activity interaction Z-score [3, 17]: 0.426 ± 0.11
promoter activity interaction Z-score [3, 18]: 0.14 ± 0.12
promoter activity interaction Z-score [3, 19]: 0.7 ± 0.18
promoter activity interaction Z-score [3, 20]: 0.445 ± 0.051
promoter activity interaction Z-score [3, 21]: 0.425 ± 0.057
promoter activity interaction Z-score [3, 22]: 0.095 ± 0.17
promoter activity interaction Z-score [3, 23]: 2.075 ± 0.006
promoter activity interaction Z-score [4, 8]: -0.331 ± 0.05
promoter activity interaction Z-score [4, 9]: -0.189 ± 0.11
promoter activity interaction Z-score [4, 10]: -0.392 ± 0.37
promoter activity interaction Z-score [4, 11]: -0.128 ± 0.0057
promoter activity interaction Z-score [4, 12]: -0.202 ± 0.02
promoter activity interaction Z-score [4, 13]: -0.182 ± 0.032
promoter activity interaction Z-score [4, 14]: 0.159 ± 0.48
promoter activity interaction Z-score [4, 15]: -0.184 ± 0.26
promoter activity interaction Z-score [4, 16]: -0.592 ± 0.13
promoter activity interaction Z-score [4, 17]: 0.181 ± 0.27
promoter activity interaction Z-score [4, 18]: -0.302 ± 0.21
promoter activity interaction Z-score [4, 19]: 0.222 ± 0.86
promoter activity interaction Z-score [4, 20]: -0.265 ± 0.1
promoter activity interaction Z-score [4, 21]: -0.655 ± 0.28
promoter activity interaction Z-score [4, 22]: -0.0984 ± 0.32
promoter activity interaction Z-score [4, 23]: 0.615 ± 1.2
promoter activity interaction Z-score [5, 8]: -0.384 ± 0.27
promoter activity interaction Z-score [5, 9]: -0.668 ± 0.061
promoter activity interaction Z-score [5, 10]: -0.229 ± 0.035
promoter activity interaction Z-score [5, 11]: 1.02 ± 0.67
promoter activity interaction Z-score [5, 12]: -0.378 ± 0.14
promoter activity interaction Z-score [5, 13]: -0.587 ± 0.51
promoter activity interaction Z-score [5, 14]: -0.855 ± 0.25
promoter activity interaction Z-score [5, 15]: -0.0756 ± 0.39
promoter activity interaction Z-score [5, 16]: -0.935 ± 0.66
promoter activity interaction Z-score [5, 17]: -0.613 ± 0.14
promoter activity interaction Z-score [5, 18]: -0.951 ± 0.11
promoter activity interaction Z-score [5, 19]: -0.288 ± 0.24
promoter activity interaction Z-score [5, 20]: -0.906 ± 0.21
promoter activity interaction Z-score [5, 21]: -1.18 ± 0.24
promoter activity interaction Z-score [5, 22]: -0.88 ± 0.11
promoter activity interaction Z-score [5, 23]: -0.247 ± 0.37
promoter activity interaction Z-score [6, 8]: 0.0121 ± 0.039
promoter activity interaction Z-score [6, 9]: 0.176 ± 0.081
promoter activity interaction Z-score [6, 10]: 0.152 ± 0.084
promoter activity interaction Z-score [6, 11]: -0.0133 ± 0.085
promoter activity interaction Z-score [6, 12]: 0.0147 ± 0.0098
promoter activity interaction Z-score [6, 13]: 0.336 ± 0.2
promoter activity interaction Z-score [6, 14]: 0.0622 ± 0.0015
promoter activity interaction Z-score [6, 15]: -0.227 ± 0.048
promoter activity interaction Z-score [6, 16]: -0.148 ± 0.0029
promoter activity interaction Z-score [6, 17]: 0.232 ± 0.064
promoter activity interaction Z-score [6, 18]: 0.0295 ± 0.037
promoter activity interaction Z-score [6, 19]: -0.359 ± 0.27
promoter activity interaction Z-score [6, 20]: -0.174 ± 0.033
promoter activity interaction Z-score [6, 21]: 0.0364 ± 0.046
promoter activity interaction Z-score [6, 22]: -0.0651 ± 0.054
promoter activity interaction Z-score [6, 23]: -0.426 ± 0.38
promoter activity interaction Z-score [7, 8]: 0.227 ± 1.2
promoter activity interaction Z-score [7, 9]: 0.771 ± 0.18
promoter activity interaction Z-score [7, 10]: -0.361 ± 0.45
promoter activity interaction Z-score [7, 11]: 0.909 ± 0.084
promoter activity interaction Z-score [7, 12]: 0.235 ± 0.016
promoter activity interaction Z-score [7, 13]: 1.1 ± 0.24
promoter activity interaction Z-score [7, 14]: 0.305 ± 0.6
promoter activity interaction Z-score [7, 15]: 0.638 ± 0.84
promoter activity interaction Z-score [7, 16]: 0.735 ± 0.75
promoter activity interaction Z-score [7, 17]: 0.534 ± 0.58
promoter activity interaction Z-score [7, 18]: 0.496 ± 0.28
promoter activity interaction Z-score [7, 19]: -0.159 ± 0.1
promoter activity interaction Z-score [7, 20]: 0.2 ± 1.1
promoter activity interaction Z-score [7, 21]: -0.272 ± 1.3
promoter activity interaction Z-score [7, 22]: 0.279 ± 0.36
promoter activity interaction Z-score [7, 23]: 1.31 ± 0.19
